An excerpt weighted towards active compounds, which were near 11% of everything screened.
Vaccinia mCherry = qHTS for Stage-Specific Inhibitors of Vaccinia Orthopoxvirus: mCherry Reporter Primary qHTS. Vaccinia virus mCherry reporter infection, fluorescence. Potency, µM (highest dose often 36.5 µM), for inactives: at the top dose activity change, negative = inhibition, actives largely listed as inhibitors. 310,000 tested, 0.63% active; calls by dose curve; tested in A549 cells; note: % is set by controls: 0 for no effect and ±100 for the full control effect; nearly all actives have a fitted effect of over 35% in size
NS1 inh = qHTS Assay for Inhibitors of Influenza NS1 Protein Function | Potency, µM (series often up to 46.1 µM), without a hit: at the highest dose activity, positive = more growth | 270,000 tested, 0.4% active; calls by dose curve; note: actives are rising curves; nearly all actives have a fitted effect of over 50% in size
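Growth recovery, yeast-based: influenza A NS1 expressed in S. cerevisiae causes slow growth, and suppressors are detected by OD600. The parent strain without NS1 is used as positive control.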
VACV Venus inh = qHTS for Stage-Specific Inhibitors of Vaccinia Orthopoxvirus: Venus Reporter Primary qHTS; Vaccinia virus Venus reporter expression, fluorescence; Potency, µM (highest dose often 36.5 µM), inactives show top-dose activity change, negative = inhibition, actives largely listed as inhibitors; 330,000 tested, 0.46% active; calls by dose curve; tested in A549 cells; note: % is set by controls: 0 for no effect and ±100 for the full control effect; nearly all actives have a fitted effect of over 30% in size
Pf growth 48h = Primary qHTS for delayed death inhibitors of the malarial parasite plastid, 48 hour incubation. 310,000 tested, 5.9% active. Potency, µM (highest dose often 28.7 µM), for inactives: at the top dose activity change, negative = inhibition, most hits filed as inhibitors. AID 504832, 2011. P. falciparum luciferase growth in erythrocytes, 48 h; note: % is set by controls: 0 for no effect and ±100 for the full control effect
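Luciferase-expressing parasites in RBCs, 2% Hct / 0.1% parasitemia final; RPMI 1640 + 0.5% Albumax; 37 C, 5% CO2, one generation; luminescence read-out, lower signal = inhibition.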
HCV inh = qHTS Assay for Inhibitors of Hepatitis C Virus (HCV). Huh7.5.1 HCVcc-Cre infection, luciferase reporter, 44 h. Potency, µM (top dose mostly 41.8 µM), without a hit: at the top dose activity change, negative = inhibition, usual class: inhibitors. 340,000 tested, 3.4% active; note: % is set by controls: 0 for no effect and ±100 for the full control effect
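Reporter virus HCVcc-Cre (~0.5 moi) infects cells exposed to compound; seeding density 1,000 cells/well with 4 h settling beforehand. Luminescence, 15 sec read, taken 44 h post-infection following a 15 min RT substrate incubation.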
Pf growth 96h = Primary qHTS for delayed death inhibitors of the malarial parasite plastid, 96 hour incubation | P. falciparum luciferase reporter growth, 96 h | AID 504834, 2011 | 320,000 tested, 6.9% active | Potency, µM (series often up to 28.7 µM), inactives show at the highest dose activity change, negative = inhibition, usual class: inhibitors; note: % is set by controls: 0 for no effect and ±100 for the full control effect
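Parasite growth measured via integrated firefly luciferase reporter in P. falciparum. Infected erythrocytes at 2% hematocrit, 0.05% parasitemia final were treated 96 hours at 37 C under 5% CO2, and luminescence was read.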
* marks the source's active call; other numbers are inactive results; i = inactive; ? = inconclusive; · = no result shown. Unless noted, calls come from the whole dose curve; as a rule, active = well fitted inhibition curve with a large enough effect; inconclusive = small, poorly fitted or top-dose-only effect, or another doubt; inactive = no such curve, though single readings can be large or run the other way. Potency is the fitted concentration of half-maximal effect.

SMILES	Vaccinia mCherry	NS1 inh	VACV Venus inh	Pf growth 48h	HCV inh	Pf growth 96h
CN(Cc1ccc(Cl)cc1)C(=O)c1ccc(S(=O)(=O)NCc2ccco2)cc1	·	·	·	?	-27%	?
CCOc1ccc(-n2ccnc(SCC(=O)Nc3cccc(OC)c3)c2=O)cc1	-5%	·	-11%	-94%	?	?
CCC1CCc2sc(C(=O)NCC3CCCO3)cc2C1 (configuration not stated)	·	·	·	224%	-13%	371%
CCOC(=O)N1CCC(n2c(SCC(=O)NCc3ccco3)nc3ccsc3c2=O)CC1	·	-6%	·	13µM*	?	?
Cn1c(N)c(C(=O)CSc2nnc(Cc3cccs3)n2C2CC2)c(=O)n(C)c1=O	-15%	·	-1%	5.2µM*	7%	3.3µM*
COc1cccc(CN(C)Cc2c(O)ccc3ccccc23)c1	?	9%	-23%	?	-1%	-1%
CCOC(=O)C1=C(C)NC(C)=C(C(=O)OCC)C1C(=O)OCC(=O)NCc1ccc(F)cc1	·	·	·	·	3.5µM*	·
O=C(c1cn(-c2ccccc2)nc1-c1cccs1)N1CCN(c2ccc(F)cc2)CC1	·	?	?	?	?	9.3µM*
Cn1nccc1C(=O)NC1CC(C)(C)Cc2c1cnn2-c1ccc(F)cc1 (configuration not stated)	-13%	-12%	-16%	-6%	-5%	77%
COC(=O)C1CSC(C(=O)OC)N1C(=O)Nc1ccc(Cl)c(Cl)c1 (configuration not stated)	·	-12%	-6%	-10%	-2%	39%
CCCNC(=O)C(C)n1c2ccccc2c2nc(=O)cc(C)n21 (configuration not stated)	·	-1%	·	·	·	30%
CCOC(=O)C1(CCc2ccccc2)CCN(C(=O)c2occc2C)CC1	i	-4%	-8%	?	-8%	-2%
CC(C)n1cc(/C=C2/NC(=O)N(c3cccc(Cl)c3)C2=O)c2ccccc21	·	16%	·	8.3µM*	?	9.3µM*
COc1cccc(CNCC(O)(c2ccc(Cl)cc2)c2ccc(Cl)cc2)c1	·	-60%	·	6.6µM*	-30%	1.3µM*
O=C(Nc1cccc(NC(=O)c2ccc(-c3ccc(Br)cc3)o2)c1)c1ccccc1	·	2%	-26%	·	-14%	43%
CN(C)S(=O)(=O)c1cccc(-c2csc(N/N=C/c3ccco3)n2)c1	?	?	-19%	?	?	-6%
COc1ccc2nc(C)c3c(c2c1)OC(C(C)(Cl)Br)C3 (configuration not stated)	-14%	-1%	-13%	3%	-4%	-2%
COc1cccc(C=Nc2ccc3c(c2)CCC3)c1O	-23%	7%	-4%	33%	17%	3%
O=C(NCCC1=CCCCC1)C1CCN(S(=O)(=O)c2ccccc2C(F)(F)F)CC1	-1%	·	-20%	10µM*	1%	?
COc1ccc(OC)c(Nc2nc(N)nc(CSc3nnc(N)s3)n2)c1	·	5%	·	-1%	4%	15%
COCc1cc(C)nc(NC2CCCCC2)c1C#N	-14%	5%	-4%	3.7µM*	6%	-27%
CC(C)c1ccc(NC(=S)NCc2ccc3c(c2)OCO3)cc1	-1%	·	-18%	-17%	-17%	-30%
CC1CC(C)CN(C(=O)C2CC(=O)N(c3ccc4c(c3)OCCO4)C2)C1 (configuration not stated)	·	·	·	?	-2%	-4%
CCOC(=O)C1(CCc2ccccc2)CCN(Cc2ccc3c(c2)OCCO3)CC1	-13%	1%	-5%	2%	?	10µM*
OC(COCc1ccc2c(c1)OCO2)CN1CCC(Cc2ccccc2)CC1 (configuration not stated)	-6%	-3%	-17%	-3%	?	-7%
COc1cc(CNCCN2CCOCC2)ccc1OCc1ccc(Cl)cc1	·	-6%	-14%	·	7.1µM*	?
CNNC(=S)Nc1cccc(C(F)(F)F)c1	·	5%	·	4.1µM*	-28%	?

Compound activity: PubChem, National Center for Advancing Translational Sciences (NCATS)
